An excerpt weighted towards active compounds, which were near 7% of everything screened.
D3 antag = qHTS of D3 Dopamine Receptor Antagonist: qHTS; D3R cells, DiscoveRx beta-arrestin luminescence, antagonist mode; hits give low values; max response, negative = inhibition, %; 360,000 compounds, 2.5% hits; AID 652054, 2013; in the data active means max response below about -50%; inconclusive means no clear call, values can overlap the other calls
Target sequence (P35462 whole entry, looked up): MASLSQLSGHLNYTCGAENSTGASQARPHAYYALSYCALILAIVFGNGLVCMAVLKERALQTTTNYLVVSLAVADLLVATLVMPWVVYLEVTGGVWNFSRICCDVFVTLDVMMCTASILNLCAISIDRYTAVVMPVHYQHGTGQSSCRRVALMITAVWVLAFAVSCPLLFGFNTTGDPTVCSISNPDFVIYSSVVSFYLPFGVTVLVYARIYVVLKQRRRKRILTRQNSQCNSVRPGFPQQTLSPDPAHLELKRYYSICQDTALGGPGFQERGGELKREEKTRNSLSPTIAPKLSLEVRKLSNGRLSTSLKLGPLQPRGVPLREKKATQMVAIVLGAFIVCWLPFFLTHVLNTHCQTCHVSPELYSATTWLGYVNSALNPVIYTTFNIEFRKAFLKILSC
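Cells expressing the human receptor were seeded at 1500 cells/well, incubated overnight at 37 degrees C in 5% CO2, then exposed to library compounds with dopamine controls for 90 minutes at 37 degrees C before luminescent detection.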
ATXN2 expr inh = Primary qHTS for Inhibitors of ATXN expression; HEK-293 ATXN2-luciferase reporter, luminescence, 24 h; Potency, µM (top dose mostly 57 µM), actives largely listed as inhibitors; 360,000 compounds, 0.72% hits; AID 1745845, 2022; further: nearly all actives have a fitted effect of over 55% in size
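ATXN2-luciferase reporter cells (luciferase flanked by upstream and downstream ATXN2 gene portions) were treated 24 h at 37 °C with compounds at up to 57 uM. SteadyGlo luminescence gave expression; GF-AFC fluorescence gave viability.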
S2 tox = Viability Counterscreen for Primary qHTS for Inhibitors of ATXN expression; Potency, µM (series often up to 56.7 µM), usual class: cytotoxic; 400,000 compounds, 0.49% hits; S2 cells (HEK-293 line with an ATXN2-luciferase reporter) viability, CellTiter-Fluor protease fluorescence, 24 h; further: nearly all actives have a fitted effect of over 40% in size
a7 integrin act = qHTS for Activators of Integrin-Mediated Alleviation for Muscular Dystrophy; alpha7betagal myoblasts, beta-gal FDG fluorescence, 48 h; Potency, µM (highest dose often 38.3 µM), hits mostly activators; 350,000 compounds, 0.064% hits; AID 624291, 2012; further: nearly all actives have a fitted effect of over 60% in size
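Alpha7betagal+/- myoblasts (passage 13) were plated 16-24 hr, then exposed to compounds (1:260 dilution of DMSO stock) for 48 hours at 37C. After MPER lysis, β-galactosidase reporter activity was read as FDG fluorescence (ex 480/em 540) after 30 minutes.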
DRD3 agonist = qHTS of D3 Dopamine Receptor Agonist: qHTS; D(3) dopamine receptor (Homo sapiens), P35462; D3R DiscoveRx beta-arrestin cells, luminescence, 90 min; max activation, %; 410,000 compounds, 0.58% hits; AID 652048, 2013; in the data active means max activation above about 30%
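Agonist mode: compounds and dopamine controls were applied to plated cells for 90 min at 37 degrees C after an overnight attachment at 1500 cells/well. Luminescent read-out followed 30 - 60 minutes at room temperature with DiscoveRx detection reagent.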
IL-1B inflam inh = qHTS for Inhibitors of Inflammasome Signaling: IL-1-beta AlphaLISA Primary Screen; THP-1 LPS/ATP IL-1B secretion, AlphaLISA, 16 h; hits give low values; activity change, % at 57.5 µM; 360,000 compounds, 4.7% hits; in the data active means activity change below about -50%; inconclusive means mostly about -30% to -49%
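Secreted IL-1B measured by AlphaLISA bead assay after 16 h compound exposure of THP-1 cells; compounds (final up to 57.5 uM) added 1 h before LPS (250 ng/mL) and ATP (1.25 mM) stimulation; lower signal means less secretion.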
Of the large screens only hits and unclear results are named; the others gave an inactive call. Unless noted, the call rests on the fitted dose curve; in most records, active means well fitted curve in the direction sought with a large enough effect; inconclusive means small, poorly fitted or top-dose-only effect, or another doubt; inactive means no such curve, though single readings can be large; an effect the other way counts as inactive or inconclusive.

C=CCNC(=O)c1cc(Cl)ccc1Cl	none
COc1ccc(C2CC(c3ccccc3)=NN2C(=O)CN2CCN(Cc3ccccc3)CC2)cc1 (stereo not given)	ATXN2 expr inh inconclusive, IL-1B inflam inh -65.9
COC(=O)c1ccc(Sc2ccccn2)c([N+](=O)[O-])c1	none
CCOc1ccc(OCC)c(NC(=O)CSc2nc3c(c(=O)n(C)c(=O)n3C)n2C(C)C)c1	IL-1B inflam inh -81
Cc1c(C(=O)c2ccc(F)cc2)c2ccccn2c1CCc1ccccn1	ATXN2 expr inh inconclusive, IL-1B inflam inh -86
COc1cccc2cc(C(=O)NCc3ccc(Cl)cc3)c(=O)oc12	none (no result: S2 tox)
C=CCNC(=S)N/N=C/c1ccc(C)c([N+](=O)[O-])c1	IL-1B inflam inh inconclusive
CCOC(=O)c1cnc2cc(F)c(F)cc2c1Nc1ccccc1O	none (no result: D3 antag, a7 integrin act, IL-1B inflam inh)
CCOC(=O)C1=CN(Cc2cccc(F)c2)S(=O)(=O)N(C)C1c1cccc(OC)c1 (stereo not given)	DRD3 agonist 37.5
Cc1ccc(Sc2ncccc2C(=O)NCC(c2ccc(F)cc2)N2CCOCC2)cc1C (stereo not given)	none
Cc1ccc(C)c(N2CCN(C(=O)c3cc4c(C)nc5ccccc5c4o3)CC2)c1	S2 tox inconclusive (no result: ATXN2 expr inh)
Cc1ccc(C)c(S(=O)(=O)Nc2ccc(C(=O)NCC(c3ccco3)N(C)C)cc2)c1 (stereo not given)	D3 antag -53, S2 tox inconclusive
CC1CCN(Cc2ccc(NC(=O)CC3Oc4ccccc4NC3=O)cc2)CC1 (stereo not given)	none
CCOC(=O)c1c(N)n(C2CC(C)(C)NC(C)(C)C2)c2nc3ccccc3nc12	IL-1B inflam inh -65.1 (no result: S2 tox)
COc1cccc(Nc2nc(-c3cccs3)nc3ccccc23)c1	S2 tox inconclusive, IL-1B inflam inh -57.8
Brc1ccc(NCc2cccc3ccccc23)nc1	none (no result: ATXN2 expr inh, S2 tox)
Cc1cc(C(=O)Nc2ccc3c(c2)CCC3)ccc1[N+](=O)[O-]	S2 tox inconclusive, IL-1B inflam inh -69.1
O=C(NC1CC2CCCC(C1)N2S(=O)(=O)c1ccccc1)c1ccccc1 (stereo not given)	none
C#Cc1ccc([C@H]2C=C(C(=O)N3CCN(Cc4ccc5c(c4)OCO5)CC3)O[C@@H](OCC)[C@@H]2CCCO)cc1	ATXN2 expr inh inconclusive, S2 tox inconclusive, IL-1B inflam inh -50.1
COc1ccc(/C=N/N2CCN(c3ccccc3OC)CC2)cc1Br	none (no result: ATXN2 expr inh)
COc1cccc2c(NCc3ccccc3)nc(-n3c(N)nc4ccccc43)nc12	ATXN2 expr inh 27.3µM (no result: D3 antag, S2 tox, a7 integrin act, DRD3 agonist, IL-1B inflam inh)
O=C(NNc1ccc([N+](=O)[O-])cc1)c1ccccc1Cl	D3 antag inconclusive (no result: ATXN2 expr inh)
CCc1ccc(NC(=O)N2CCC(c3ccccc3)C2)cc1 (stereo not given)	IL-1B inflam inh -58.8
CCC(=O)c1cc(Br)ccc1OCC(=O)N1CCN(S(=O)(=O)c2ccccc2)CC1	IL-1B inflam inh -58
O=C(c1[nH]c(C(F)(F)F)nc1-c1ccccc1)N1CCN(C(=O)C2CCCO2)CC1 (stereo not given)	none (no result: a7 integrin act)
O=C(CSc1n[nH]c(-c2ccccn2)n1)Nc1cccc(Cl)c1	ATXN2 expr inh 10µM
COc1cccc(NC(=O)CSc2c3c(nc4ccccc24)CCCC3)c1	ATXN2 expr inh inconclusive, IL-1B inflam inh -96 (no result: S2 tox)
CCn1c(/C=C2/C(=O)N(C)c3ccccc32)nc2ccccc2c1=O	none
Cc1ccc(S(=O)(=O)N(C)C)cc1NC(=O)COC(=O)CN1C(=O)c2ccccc2C1=O	none (no result: ATXN2 expr inh)
O=C(O)Cc1ccc(NS(=O)(=O)c2ccc3c(c2)OCCO3)cc1	none (no result: ATXN2 expr inh)
CCOc1ccccc1C(=O)N(Cc1ccco1)Cc1ccco1	none (no result: D3 antag, ATXN2 expr inh, S2 tox, a7 integrin act, IL-1B inflam inh)
C#CC(=O)N(c1ccc(OC)c(OC)c1)C(C(=O)NC1CCCC1)c1cccs1 (stereo not given)	D3 antag -72.3, ATXN2 expr inh inconclusive, a7 integrin act inconclusive, IL-1B inflam inh -105.6 (no result: S2 tox)
CC1CCC(NC(=O)CCCCn2c(=O)[nH]c3ccsc3c2=O)CC1 (stereo not given)	none
O=C(CSc1ncnc2c1cnn2-c1ccccc1)Nc1ccccc1	ATXN2 expr inh inconclusive, S2 tox inconclusive, IL-1B inflam inh -58.3
COc1ccccc1-c1c(C)nn2c(N3CCOCC3)cc(C)nc12	none
O=C(COC(=O)c1ccccc1Cc1ccccc1)Nc1ccc(SC(F)F)cc1	S2 tox inconclusive, IL-1B inflam inh -92.8
Cc1ccc(CN2C(=O)C(CC(C)C)Nc3ncnc(N4CCCCC4)c32)cc1 (stereo not given)	S2 tox inconclusive (no result: a7 integrin act)
CCOC(=O)C1CCN(Cc2ccc(O)c3ncccc23)CC1	D3 antag -93, S2 tox inconclusive
CCN(CCCNC(=O)c1cc(Nc2ccc(OC)cc2OC)nc2ccccc12)c1cccc(C)c1	none (no result: D3 antag, a7 integrin act, IL-1B inflam inh)
Cc1cc(NC(=O)CCSc2ccccc2)ccc1Br	IL-1B inflam inh -67
Cc1nnc(SCc2ccccc2Cl)c2cc3occc3n12	none (no result: D3 antag, ATXN2 expr inh, S2 tox, a7 integrin act, IL-1B inflam inh)
CCCCNC(=O)N1CCN(C(=O)c2ccco2)CC1	none
COc1ccc(C2C(C#N)=C(N)Oc3n[nH]c(C)c32)cc1Cn1nnc2ccccc21 (stereo not given)	D3 antag -61.5
CC(CN1CCCCC1)OC(=O)Cc1ccc(Cl)cc1 (stereo not given)	D3 antag -58.3
CCOC(=O)CNC(=O)C1c2ccccc2C(=O)N(c2ccc(OC)cc2)C1c1ccc(OC)cc1 (stereo not given)	none
Cc1ccc(-c2ccc(/C=C3\C(=O)ON=C3c3ccccc3)o2)c([N+](=O)[O-])c1	ATXN2 expr inh inconclusive, S2 tox 35.5µM, IL-1B inflam inh -107.3
CCOC(=O)C1=CN(Cc2ccc(OC)cc2)C=C(C(=O)OCC)C1c1cccs1	IL-1B inflam inh -64
Cc1ccc2nc(Nc3nc(-c4ccccc4)cc(=O)[nH]3)nc(C)c2c1	IL-1B inflam inh inconclusive
CCCCCc1c(-c2cccc(OC)c2)ncn1CCc1ccccc1OC	ATXN2 expr inh inconclusive, IL-1B inflam inh -86 (no result: S2 tox, a7 integrin act)
C[C@H]1CN([C@@H](C)CO)S(=O)(=O)c2ccc(Br)cc2O[C@H]1CN(C)Cc1ccccc1F	ATXN2 expr inh inconclusive, S2 tox inconclusive, IL-1B inflam inh inconclusive
COc1ccccc1NS(=O)(=O)c1cccc(C(=O)N/N=C/c2ccc3c(c2)OCCO3)c1	none
CC(C)(C)c1ccc(C(=O)CC(Sc2ccc(Cl)cc2)C(=O)O)cc1 (stereo not given)	D3 antag -64.0, ATXN2 expr inh inconclusive, IL-1B inflam inh -96.5 (no result: S2 tox)
O=C(Nc1cccc(-c2ccc(N3CCOCC3)nn2)c1)c1ccccc1Cl	none
Cc1ccc(NC(=O)CSc2nc(N)c3cc4c(nc3n2)CCCC4)cc1	none
Cc1ccccc1NC(=O)CSc1nnc(-c2ccccn2)o1	none
O=C(Nc1ccc(Cl)c(S(=O)(=O)Nc2ccccc2Cl)c1)c1cccs1	IL-1B inflam inh -93
CCCc1nn2c(=O)cc(COc3ccc(/C=C(\C#N)C(=O)Nc4ccc(F)cc4)cc3)nc2s1	none (no result: D3 antag, a7 integrin act, IL-1B inflam inh)

From PubChem
